# From PubChem BioAssay AID1347418 (Sanford-Burnham Center for Chemical Genomics, 2020)
# Screen size: about 1,300 compounds; about 750 (58%) were called active. This is one part of the list. Unmarked numbers belong to inactive results. Residues, ends and D or L forms follow the SMILES beside them. *: point of attachment. Cbz = O=C(OCc1ccccc1)*
# Molecular target: Sulfhydryl oxidase 1 (Homo sapiens) (UniProt O00391)
# Assay: QSOX1 enzyme inhibitors, primary screen, biochemical, ROS-Glo H2O2 luminescence, HTS (AID 1347418)
# Settings: recombinant QSOX1, ROS-Glo H2O2 luminescence; at 12.5 µM; stronger effect = higher value; active = any value above zero
# Sulfhydryl oxidase 1 (Homo sapiens), sequence (O00391 whole entry, looked up): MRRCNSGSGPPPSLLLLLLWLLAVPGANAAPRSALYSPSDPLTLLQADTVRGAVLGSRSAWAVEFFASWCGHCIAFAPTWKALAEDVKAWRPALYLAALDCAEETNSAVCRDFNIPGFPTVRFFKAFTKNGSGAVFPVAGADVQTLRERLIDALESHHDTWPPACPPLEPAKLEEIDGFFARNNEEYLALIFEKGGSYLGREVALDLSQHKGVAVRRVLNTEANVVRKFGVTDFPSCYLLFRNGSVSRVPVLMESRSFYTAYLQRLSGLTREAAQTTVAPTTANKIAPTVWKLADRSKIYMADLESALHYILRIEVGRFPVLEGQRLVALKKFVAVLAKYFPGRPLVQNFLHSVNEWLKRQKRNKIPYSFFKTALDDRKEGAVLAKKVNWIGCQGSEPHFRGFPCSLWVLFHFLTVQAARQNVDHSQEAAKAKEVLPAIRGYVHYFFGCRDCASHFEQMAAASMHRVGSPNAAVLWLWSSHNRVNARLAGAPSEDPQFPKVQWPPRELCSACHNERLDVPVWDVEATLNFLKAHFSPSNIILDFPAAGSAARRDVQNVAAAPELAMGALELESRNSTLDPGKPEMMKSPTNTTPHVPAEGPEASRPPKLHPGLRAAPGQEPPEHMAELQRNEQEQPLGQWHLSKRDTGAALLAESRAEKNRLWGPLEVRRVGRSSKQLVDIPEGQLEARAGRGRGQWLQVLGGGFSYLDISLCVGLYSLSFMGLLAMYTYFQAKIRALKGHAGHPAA
row,SMILES,inhibition
1,O=Nc1c(-c2c(O)[nH]c3ccccc23)[nH]c2ccccc12,42.8% (active)
2,Cc1[nH]c(=O)c(C#N)cc1-c1ccc2nccn2c1,7.1% (active)
3,Nc1ccn([C@H]2CC[C@@H](CO)O2)c(=O)n1,-3.2%
4,CC(O)C(O)[C@H]1CNc2nc(N)[nH]c(=O)c2N1 (some centres undefined),1.5% (active)
5,CNC(=O)[C@H]1O[C@@H](n2cnc3c(NCc4ccc(N)cc4)ncnc32)C(O)[C@H]1O (some centres undefined),6% (active)
6,CC(N)(C(=O)O)c1ccc(C(=O)O)cc1 (centres undefined),-3.7%
7,CC(C)(C)NCC(O)c1ccc(O)c(CO)c1 (centres undefined),5.3% (active)
8,C=C(C)C1CC=C(C(=O)O)CC1 (centres undefined),-1.3%
9,Brc1c(Br)c(Br)c2n[nH]nc2c1Br,1% (active)
10,COC1=C(OC)C(=O)c2ccccc2C1=O,6.2% (active)
11,COc1cc2c(CCNC(C)=O)c[nH]c2cc1Cl,-1.4%
12,CNCCCC1c2ccccc2C=Cc2ccccc21,-4.7%
13,NS(=O)(=O)C#Cc1ccccc1,0.5% (active)
14,Nc1nc(SCc2ccc([N+](=O)[O-])cc2)c2ncn([C@@H]3O[C@H](CO)[C@H](O)C3O)c2n1 (some centres undefined),4.9% (active)
15,COc1ccc(CCN(C)CCCC(C#N)(c2cc(OC)c(OC)c(OC)c2)C(C)C)cc1OC (centres undefined),4% (active)
16,CC(C)NCC(O)COc1ccc(COCCOC(C)C)cc1 (centres undefined),3.9% (active)
17,C=CCN1CCc2c(cc(O)c(O)c2Cl)C(c2ccccc2)C1 (centres undefined),31.6% (active)
18,CCCCS(=N)(=O)CCC(N)C(=O)O (centres undefined),5.6% (active)
19,O=C(O)CCCC[C@@H]1CCSS1,-2.4%
20,C[C@](Cc1ccc(O)c(O)c1)(NN)C(=O)O,10.8% (active)
21,Nc1cc(Cl)c(NC2=NCCN2)c(Cl)c1,-2.8%
22,O=c1ccc2c(OCCCCc3ccccc3)c3ccoc3cc2o1,2.3% (active)
23,C=CCN1CCc2cc(O)c(O)cc2C(c2ccccc2)C1 (centres undefined),18% (active)

row,SMILES,inhibition
1,NC(N)=NC(=O)c1nc(Cl)c(N)nc1N,-2.5%
2,CCCn1cnc2c1c(=O)n(CCCCC(C)=O)c(=O)n2C,2.6% (active)
3,O=C(OCCN1CCOCC1)C1(c2ccccc2)CCCCC1,2.5% (active)
4,COc1ccc(NC(=O)/C=C/c2ccc(Cl)cc2)cc1,12.1% (active)
5,O=C(NCCN1CCOCC1)c1ccc(Cl)cc1,-3.4%
6,CN(C)CCOC(C)(c1ccccc1)c1ccccn1 (centres undefined),-2.5%
7,N#C/C(=C\c1ccc(O)c(O)c1)C(=O)NCCCNC(=O)/C(C#N)=C/c1ccc(O)c(O)c1,25% (active)
8,C=CC(N)CCC(=O)O (centres undefined),0.6% (active)
9,CCCn1c(=O)c(C)cn2nc(N)nc12,4.5% (active)
10,CCCC[C@@]1(C2CCCC2)Cc2cc(OCC(=O)O)c(Cl)c(Cl)c2C1=O,4.2% (active)
11,c1ccc2c(c1)CCCC2C1=NCCN1 (centres undefined),-3.7%
12,Clc1nccc2c1ccc1ccccc12,-1.8%
13,COc1ccc(NC=O)c(C(=O)CCNC(C)=O)c1,-0.8%
14,Fc1cccc(/C=N/N=C/c2cccc(F)c2)c1,1.9% (active)
15,O=C(O)C1CN(CCCP(=O)(O)O)CCN1 (centres undefined),2.1% (active)
16,COCC(=O)O[C@]1(CCN(C)CCCc2nc3ccccc3[nH]2)CCc2cc(F)ccc2[C@@H]1C(C)C,-5.7%
17,Oc1cc2c(cc1O)CN(C(=S)NCCc1ccc(Cl)cc1)CCC2,25.5% (active)
18,OCCN1CCN(CCCN2c3ccccc3Sc3ccc(C(F)(F)F)cc32)CC1,43.6% (active)
19,COc1cccc(C(=O)NCCN2CCN(c3ccc(Cl)cc3)CC2)c1,21.7% (active)
20,CN(C)C(N)=NCCC[C@H](N)C(=O)O,0.3% (active)
21,CN1CCc2cc(Cl)c(O)cc2[C@@H](c2ccccc2)C1,10.2% (active)
22,Brc1c(Br)c(Br)c2[nH]cnc2c1Br,3.9% (active)
23,CCCN(CCC)C(=O)C(CCC(=O)O)NC(=O)c1ccccc1 (centres undefined),-6.3%

row,SMILES,inhibition
1,CC(C)[C@H](NC(=O)OCc1ccccc1)C(=O)N[C@H](C=O)Cc1ccccc1 (Cbz-Val-Phe-aldehyde),-1.6%
2,O=C1NCN(c2ccccc2)C12CCN(CCCC(c1ccc(F)cc1)c1ccc(F)cc1)CC2,-2.5%
3,CN(C)c1nc2c(Br)c(Br)c(Br)c(Br)c2[nH]1,7% (active)
4,Nc1ncnc2nc(-c3ccc(N4CCOCC4)nc3)cc(-c3cccc(Br)c3)c12,10% (active)
5,CCCCNc1c(C(=O)OCC)c(C)nc2c1cnn2CC,3.5% (active)
6,CN1CCc2ccccc2Cc2[nH]c3ccccc3c2CC1,6.3% (active)
7,CN(C)c1ccc(/C=C2\C(=O)Nc3ccccc32)cc1,42.8% (active)
8,CCn1cc(C(=O)O)c(=O)c2cc(F)c(N3CCNC(C)C3)c(F)c21 (centres undefined),-1.7%
9,O=C1NC(=O)/C(=C/c2ccc3nccnc3c2)S1,4.5% (active)
10,COc1cc2nc(N3CCN(C(=O)c4ccco4)CC3)nc(N)c2cc1OC,-0.3%
11,COc1ccc(CN(CCN(C)C)c2ccccn2)cc1,1.5% (active)
12,O=C(CCCN1CCC(O)(c2ccc(Cl)cc2)CC1)c1ccc(F)cc1,-4%
13,Oc1ccccc1O,5.6% (active)
14,CCOC(=O)Nc1ccc(NCc2ccc(F)cc2)nc1N,9.8% (active)
15,COc1ccc(Cc2nccc3cc(OC)c(OC)cc23)cc1OC,3.3% (active)
16,CCCCCCCCCCCCCCCCCCNC(=O)OCC(COP(=O)([O-])OCC[n+]1ccsc1)OC (centres undefined),-4.6%
17,Fc1ccc(C(OCCCc2cnc[nH]2)c2ccc(F)cc2)cc1,4.3% (active)
18,CN1CCc2cc(NC(=O)Nc3cccnc3)ccc21,7.1% (active)
19,N[C@@H](COP(=O)(O)O)C(=O)O,-1.4%
20,CC(N)=NCCCC[C@@H](N)C(=O)O,-0.6%
21,C=Cc1c(C)c2cc3[nH]c(cc4nc(cc5nc(cc1[nH]2)C(C)=C5CCC(=O)O)C(CCC(=O)O)=C4C)c(C)c3C=C,-1.1%
22,CC(C)(C)c1ccc(S(=O)(=O)/C=C/C#N)cc1,1.2% (active)
23,CC[C@H](NC(=O)c1c(C)c(-c2ccccc2)nc2ccccc12)c1ccccc1,-2%
